From PubChem BioAssay (NCATS) come the findings set out here.

Values without a mark were called inactive. Inconclusive results are not listed. Active and inactive are the calls of the source. Unless noted, calls come from the whole dose curve; as a rule, active = well fitted curve in either direction with a large enough effect (not every such curve was filed as active); inconclusive = small, poorly fitted or top-dose-only effect, or another doubt; inactive = flat fitted curve, though single readings scatter.

The target in assay [1] is Lysosomal acid glucosylceramidase (Homo sapiens) (UniProt P04062). Put plainly: Glucocerebrosidase-p2 (AID 348; in the data active = potency below about 10 µM; note: potency is the fitted concentration of half-maximal effect). To be noted: purified GBA, blue fluorogenic substrate, 40 min. The gist of the method: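 Compounds titrated from 0.6 nM upwards against 0.2 nM enzyme in pH 5.9 citric acid/KH2PO4, taurocholate, tween-20; blue fluorogenic substrate 80 uM, 40 min room temperature, stopped and read Ex 365/Em 440 for AC50.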

Assay [2] in a line: AP1 Signaling Pathway (AID 357).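 Note: ME-180 reporter cells stimulated with EGF at its EC50 level; % is set by controls: 0 for no effect and ±100 for the full control effect.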 To be noted: ME-180 AP-1-bla reporter, EGF-induced, beta-lactamase ratio, 5 h; at 7.69 µM (top of the series) unless noted. The gist of the method:
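Modulation of EGF-driven AP-1 transcription was assessed with a beta-lactamase reporter in ME-180 cells. Compound and EC50 EGF were co-incubated 5 hours at 37 °C before 2.5-hour CCF4 loading at room temperature and dual-emission reading.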

The nature of assay [3]: NFAT Signaling Pathway (AID 444).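 Note: carbachol stimulus at about its EC50 of 1 µM final; % is set by controls: 0 for no effect and ±100 for the full control effect.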 Particulars: Jurkat NFAT-bla M1, carbachol, beta-lactamase ratio, 5 h; at 7.69 µM (top of the series) unless noted. The gist of the method:
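Read-out: CCF4 FRET ratio (460 nm/530 nm) after 1 h RT dye loading, used for %activity and AC50 from titration series. Cells: Jurkat NFAT-β-lactamase/M1 line, treated with compound plus 1 uM carbachol for 5 h, 37 °C.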

Assay [4] in a line: Stat Signaling Pathway (AID 446).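 Note: ME-180 cervical cancer cells given 40 pM IL-6 alongside compound; SIE-controlled beta-lactamase reporter measured as 460/530 nm FRET emission ratio; % is set by controls: 0 for no effect and ±100 for the full control effect.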 Particulars: ME-180 (cervical carcinoma) SIE beta-lactamase reporter, IL-6 stimulated, 5 h; at 7.69 µM (top of the series) unless noted. The gist of the method:
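ME-180 SIE-bla cells; overnight plating; cpd + IL-6 40 pM, 5 h, 37 C; LiveBLAzer 2.5 h RT; 460/530 nm emission ratio. Normalized to 300 pM IL-6 and 125 nM JAK inhibitor controls.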

Assay [5] concerns the target Glucocorticoid receptor (Homo sapiens) (UniProt P04150). The assay is described as follows: GR-GFP Redistribution (AID 450;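 active = compounds whose dose series gives a full or clear partial fitted curve of increased nuclear translocation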; note: potency is the fitted concentration of half-maximal effect). Particulars: U2OS GR-GFP nuclear translocation, laser cytometry, 2 h.
The target is the same in assay [6]. Put plainly: GR-EFC Redistribution (AID 451; calls by dose curve; note: potency is the fitted concentration of half-maximal effect). Particulars: CHO-K1 GR-EFC translocation, beta-gal luminescence, 2 h. A digest of the protocol:
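Translocation of GR-ED fusion to nuclear EA restores b-gal, read by luminescence after 1 h room-temperature detection. Engineered CHO-K1 biosensor cells, 1,000/well, exposed 2 h at 37 C to titrations up to 46 uM final.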

The target in assay [7] is Mitogen-activated protein kinase 10 (Mus musculus) (UniProt Q61831). The assay is described as follows: JNK3 AlphaScreen Assay (AID 530).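 For activity change, negative = inhibition: signal reports phosphorylation of biotinylated GST-cJun 1-79 at Ser73 with 10 µM ATP; % is set by controls: 0 for no effect and ±100 for the full control effect.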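 Note: kinase came from lysate of stimulated human HepG2 cells.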 Note: potency is the fitted concentration of half-maximal effect. To be noted: JNK3 lysate, c-Jun phosphorylation; series mostly up to 11.4 µM. A digest of the protocol: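 Room-temperature AlphaScreen kinase assay; pre-activated HepG2 lysate as JNK3 source, biotin-GST-cJun(1-79) substrate, 10 uM ATP, compound 15 min preincubation.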

Assay [8] deals with 3',5'-cyclic-AMP phosphodiesterase 4B (Homo sapiens) (UniProt Q07343). Put plainly: qHTS Assay for Inhibitors of PDE-IV (AID 607; active = well fitted activation curve with a large enough effect in the main read-out, with a control signal flat, not every such curve was filed as active; note: % of control where 0% means no effect). Particulars: HEK293 ACTOne CNG channel cells, membrane potential fluorescence; series mostly up to 22.9 µM. The gist of the method: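 ACTOne HEK293 cells carry a modified cAMP-gated CNG channel and express endogenous PDE4; plated 1000 cells/well, compounds up to 22.9 uM final. Membrane-potential dye fluorescence (ex 535/em 590) was read; parental cells received 10 uM forskolin + 100 uM RO 20-1724.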
Background: Quantitative high-throughput screening tests each substance at several concentrations.

Chain of 3',5'-cyclic-AMP phosphodiesterase 4B (Homo sapiens) (Q07343 whole entry, looked up): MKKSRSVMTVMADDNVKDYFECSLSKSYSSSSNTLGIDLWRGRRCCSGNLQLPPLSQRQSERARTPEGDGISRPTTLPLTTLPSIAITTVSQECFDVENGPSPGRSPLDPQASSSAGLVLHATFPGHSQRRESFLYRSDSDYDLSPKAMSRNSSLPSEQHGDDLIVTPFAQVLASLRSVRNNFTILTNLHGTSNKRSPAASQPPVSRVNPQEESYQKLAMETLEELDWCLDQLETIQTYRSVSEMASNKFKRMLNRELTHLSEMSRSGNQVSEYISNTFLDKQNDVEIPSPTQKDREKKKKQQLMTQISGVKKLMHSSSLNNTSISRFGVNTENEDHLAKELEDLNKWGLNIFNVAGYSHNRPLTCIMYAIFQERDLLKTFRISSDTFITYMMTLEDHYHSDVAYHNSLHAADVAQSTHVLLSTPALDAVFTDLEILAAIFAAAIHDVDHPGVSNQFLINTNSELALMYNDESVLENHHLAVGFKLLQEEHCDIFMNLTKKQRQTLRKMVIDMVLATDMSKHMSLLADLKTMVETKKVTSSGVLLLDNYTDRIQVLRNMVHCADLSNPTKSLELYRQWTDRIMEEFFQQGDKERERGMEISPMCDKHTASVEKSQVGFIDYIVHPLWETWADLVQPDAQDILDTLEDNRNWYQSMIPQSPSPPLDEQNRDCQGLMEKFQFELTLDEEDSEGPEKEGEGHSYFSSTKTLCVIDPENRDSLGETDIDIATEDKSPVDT
Chain of Glucocorticoid receptor (Homo sapiens) (P04150 whole entry, looked up): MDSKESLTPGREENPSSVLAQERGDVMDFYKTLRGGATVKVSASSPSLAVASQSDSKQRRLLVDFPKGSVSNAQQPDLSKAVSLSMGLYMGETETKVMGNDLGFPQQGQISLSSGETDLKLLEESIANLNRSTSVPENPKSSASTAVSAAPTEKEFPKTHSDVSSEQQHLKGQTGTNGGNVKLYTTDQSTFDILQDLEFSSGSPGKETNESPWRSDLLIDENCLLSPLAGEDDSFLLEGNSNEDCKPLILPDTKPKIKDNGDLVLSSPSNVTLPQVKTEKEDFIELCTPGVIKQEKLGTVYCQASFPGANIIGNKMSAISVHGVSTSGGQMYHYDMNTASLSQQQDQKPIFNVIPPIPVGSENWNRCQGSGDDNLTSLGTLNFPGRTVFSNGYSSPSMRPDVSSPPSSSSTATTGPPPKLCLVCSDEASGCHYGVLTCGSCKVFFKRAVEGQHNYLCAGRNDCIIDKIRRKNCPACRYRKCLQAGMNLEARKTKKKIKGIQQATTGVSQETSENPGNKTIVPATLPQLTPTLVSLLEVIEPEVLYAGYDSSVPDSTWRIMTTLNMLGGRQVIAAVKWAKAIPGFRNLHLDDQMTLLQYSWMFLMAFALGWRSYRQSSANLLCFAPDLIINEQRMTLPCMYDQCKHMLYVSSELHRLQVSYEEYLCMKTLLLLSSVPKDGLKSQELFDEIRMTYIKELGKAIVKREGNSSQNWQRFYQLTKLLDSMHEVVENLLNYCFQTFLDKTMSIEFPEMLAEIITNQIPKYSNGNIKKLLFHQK
Chain of Lysosomal acid glucosylceramidase (Homo sapiens) (P04062 whole entry, looked up): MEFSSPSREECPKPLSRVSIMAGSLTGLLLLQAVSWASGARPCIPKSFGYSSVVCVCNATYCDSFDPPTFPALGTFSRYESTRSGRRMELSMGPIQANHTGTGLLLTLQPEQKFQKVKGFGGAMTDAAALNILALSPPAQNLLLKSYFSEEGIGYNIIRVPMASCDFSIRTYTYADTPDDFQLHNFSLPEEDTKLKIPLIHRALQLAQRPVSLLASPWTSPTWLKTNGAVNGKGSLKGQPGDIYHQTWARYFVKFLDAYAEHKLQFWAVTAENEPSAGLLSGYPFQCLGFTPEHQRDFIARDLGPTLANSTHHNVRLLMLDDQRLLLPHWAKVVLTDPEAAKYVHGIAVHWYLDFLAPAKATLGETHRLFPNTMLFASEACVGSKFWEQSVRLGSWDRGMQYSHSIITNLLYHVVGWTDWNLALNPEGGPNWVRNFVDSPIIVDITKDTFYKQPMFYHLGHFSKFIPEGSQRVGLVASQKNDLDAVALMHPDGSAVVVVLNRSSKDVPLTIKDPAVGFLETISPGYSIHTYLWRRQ

Consider `Cc1nc([N+](=O)[O-])cn1-c1nc2ccccn2c1[N+](=O)[O-]`, for which the Potency in assay [1] is more than 11.4 µM; in assay [5], more than 46 µM; in assay [6], more than 9.22 µM. In addition, the activity change, negative = inhibition in assay [2] was 2.55%; in assay [3] it was -3.74%. The activity, negative = inhibition in assay [4] was 4.02%. Besides, the Potency result in assay [7] and in assay [8] was “inactive” in each case.
As to `O=C(O)[C@H]1CCCC[C@@H]1C(=O)Nc1nc2ccccc2[nH]1`, the Potency in assay [1] was more than 11.4 µM; in assay [5], more than 46 µM; in assay [6] it was more than 9.22 µM. The activity change, negative = inhibition is 1.58% in assay [2] and 9.82% in assay [3]. Also, the activity, negative = inhibition in assay [4] is 2.07%. For the same compound, the Potency entry in assay [7] and in assay [8] was “inactive” each time.
With `CN(C)c1ccc2nc3c(C(=O)O)cc(=O)c(O)c-3oc2c1`, the values for the Potency in assay [1], in assay [5] and in assay [6] were more than 11.4 µM, more than 46 µM and more than 9.22 µM, respectively. Further, the activity change, negative = inhibition in assay [2] was -7.19%; in assay [3] it was 4.18%. In addition, in assay [4], the activity, negative = inhibition was -14.8%. Further, the Potency result in assay [7] and in assay [8] was “inactive” each time.
On to `Cc1cccc(CNc2ncnc3[nH]ncc23)c1`, for which the Potency was more than 11.4 µM in assay [1], more than 46 µM in assay [5] and more than 9.22 µM in assay [6]. The activity change, negative = inhibition is -1.11% in assay [2] and -3.71% in assay [3]. For the same compound, the activity, negative = inhibition in assay [4] was -8.78%. The Potency result in assay [7] and in assay [8] was “inactive” throughout.
Take `NC(=O)NOC[C@@H]1NC(=O)NC1=O`: the results for the Potency in assay [1], in assay [5] and in assay [6] were more than 11.4 µM, more than 46 µM and more than 9.22 µM, respectively. Moreover, the activity change, negative = inhibition in assay [2] was 0.037%; in assay [3] it was 8.44%. Further, the activity, negative = inhibition in assay [4] was 9.07%. Besides, the Potency entry in assay [7] and in assay [8] was “inactive” each time.
For the compound `O=C1CC[C@](CCc2nc3ccccc3[nH]2)(c2ccccc2)C(=O)N1`, the Potency in assay [1] was more than 11.4 µM; in assay [5], more than 46 µM; in assay [6], more than 9.22 µM. Moreover, the activity change, negative = inhibition is 1.26% in assay [2] and 7.74% in assay [3]. For the same compound, the activity, negative = inhibition in assay [4] is 3.31%. For the same compound, the Potency entry in assay [7] and in assay [8] was “inactive” each time.
Turning to `Cc1cc2c(SCc3ccccc3Cl)nc(N)nc2nc1C`, the Potency in assay [1] was more than 11.4 µM; in assay [5], more than 46 µM; in assay [6], more than 9.22 µM. Besides, the activity change, negative = inhibition is -22.2% in assay [2] and 15% in assay [3]. Also, in assay [4], the activity, negative = inhibition is -10.5%. Also, the Potency entry in assay [7] and in assay [8] was “inactive” in each case.
With `C[C@@H](CCC(=O)O)C(=O)O`, the Potency is more than 11.4 µM in assay [1], more than 46 µM in assay [5] and more than 9.22 µM in assay [6]. Further, the activity change, negative = inhibition in assay [2] is 3.57%; in assay [3], 5.4%. In assay [4], the activity, negative = inhibition was 0.834%. Also, the Potency entry in assay [7] and in assay [8] was “inactive” each time.
For `C[N+](C)([O-])Cc1cc(-c2ccccc2)ccc1O`, the Potency in assay [1] is more than 11.4 µM; in assay [5], more than 46 µM; in assay [6] it was more than 9.22 µM. The activity change, negative = inhibition in assay [2] is -2.32%; in assay [3], 1.32%. The activity, negative = inhibition in assay [4] is -3.36%. For the same compound, the Potency result in assay [7] and in assay [8] was “inactive” throughout.
As for `Nc1nc2nc3c(nc2c(=O)[nH]1)CN(c1ccc(C(=O)O)cc1)C3=O`, the Potency is more than 11.4 µM in assay [1], more than 46 µM in assay [5] and more than 9.22 µM in assay [6]. Besides, the activity change, negative = inhibition in assay [2] is -9.73%; in assay [3], 13.8%. Further, the activity, negative = inhibition in assay [4] was -8.98%. In addition, the Potency result in assay [7] and in assay [8] was “inactive” throughout.
Take `C[C@@H](CCC[C@@H]1SC[C@H]2NC(=O)N[C@H]12)C(=O)O`: the Potency in assay [1] is more than 11.4 µM; in assay [5] it was more than 46 µM; in assay [6] it was more than 9.22 µM; in assay [7] it was 0.0316 µM (active). Moreover, the values for the activity change, negative = inhibition in assay [2] and in assay [3] were -0.543% and -21.7%, respectively. Besides, in assay [4], the activity, negative = inhibition was -4.44%. Further, the Potency result in assay [8] was “inactive”.
Take `CC(C)(C)n1nc(C2CC2)cc1NC(=O)Nc1ccc(Cl)cc1`: the values for the Potency in assay [1], in assay [5] and in assay [6] were more than 11.4 µM, more than 46 µM and more than 9.22 µM, respectively. The activity change, negative = inhibition was -5.76% in assay [2] and 8.66% in assay [3]. Moreover, in assay [4], the activity, negative = inhibition was -5.8%. Further, the Potency entry in assay [7] and in assay [8] was “inactive” in each case.
With `O=C(O)[C@@H]1[C@@H]2O[C@H]([C@@H](Br)[C@H]2Br)[C@H]1C(=O)O`, the Potency was more than 11.4 µM in assay [1], more than 46 µM in assay [5] and more than 9.22 µM in assay [6]. The activity change, negative = inhibition in assay [2] was 7.44%; in assay [3], 2.42%. Moreover, the activity, negative = inhibition in assay [4] was -2.12%. Besides, the Potency result in assay [7] and in assay [8] was “inactive” each time.
